Bioassay records from PubChem.
Rows were chosen to be rich in hits. Some 2.7% of all compounds tested hit in one or more screens of this group.
Bim-Mcl-1 – disrupts Bim peptide binding to human Mcl-1. Q07820. Bead-based flow cytometry, Bim peptide-Mcl-1 binding. inhibition, % at 10 µM. 190,000 tested, 0.1% active. AID 1009; in the data active means inhibition above about 40%;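 further: 0% = no compound tracer wells and 100% = peptide blocker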
Target sequence (Q07820 whole entry, looked up): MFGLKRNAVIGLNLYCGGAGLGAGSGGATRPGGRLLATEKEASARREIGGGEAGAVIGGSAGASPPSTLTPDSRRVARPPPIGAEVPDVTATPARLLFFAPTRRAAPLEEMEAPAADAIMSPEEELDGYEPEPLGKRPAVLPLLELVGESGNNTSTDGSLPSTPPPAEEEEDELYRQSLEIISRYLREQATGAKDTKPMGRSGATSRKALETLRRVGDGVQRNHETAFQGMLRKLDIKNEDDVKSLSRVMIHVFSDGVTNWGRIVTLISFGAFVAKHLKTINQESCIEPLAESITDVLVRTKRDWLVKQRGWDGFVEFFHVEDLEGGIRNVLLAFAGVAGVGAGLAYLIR
Pf gamet viab – inhibitors of late stage P. falciparum gametocyte viability. AID 743093. 150,000 tested, 0.065% active. P. falciparum stage V gametocytes, ATP luminescence, 24 h. inhibition, % at 10.9 µM;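 active means inhibition above the mean plus 3 SD of compounds within the control limits, set per campaign, cut at about 38% in these data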;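 further: 0% = DMSO wells and 100% = medium only without gametocytes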
Mcl1-Noxa inh – Mcl-1/Noxa interaction inhibition; inhibition, % at 21.7 µM; 220,000 tested, 1.5% active; TR-FRET Mcl-1/Noxa peptide binding, 2 h; Q07820;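 active means compounds that cut the protein-peptide binding signal by more than 50% relative to plate controls in a single-dose test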;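 further: His-tagged Mcl-1 with rhodamine Noxa BH3 peptide and terbium anti-His antibody; 0% = Mcl-1 plus Noxa peptide wells and 100% = peptide-only wells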
eIF4E-4G inh – inhibitors of eIF4E and eIF4G interaction in translation initiation; 220,000 tested, 0.37% active; AID 782; inhibition, % at 21.7 µM; TR-FRET eIF4E-eIF4GI(517-606) binding, 2 h; P63073+Q04637;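 active means inhibition above about 30%, limit read from the data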;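 further: 0% = full FRET control wells and 100% = background wells lacking eIF4GI fragment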
14-3-3 Bad inh – disrupts binding of bovine 14-3-3 zeta to phospho-Bad peptide; P63103; TR-FRET 14-3-3zeta/Dy647-pBad peptide displacement, 1 h; inhibition, % at 21.7 µM; 220,000 tested, 0.71% active;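 active means inhibition above about 70%, limit read from the data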;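 further: 0% = full 14-3-3 plus peptide FRET controls and 100% = background without 14-3-3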
Target sequence (P63103 whole entry, looked up): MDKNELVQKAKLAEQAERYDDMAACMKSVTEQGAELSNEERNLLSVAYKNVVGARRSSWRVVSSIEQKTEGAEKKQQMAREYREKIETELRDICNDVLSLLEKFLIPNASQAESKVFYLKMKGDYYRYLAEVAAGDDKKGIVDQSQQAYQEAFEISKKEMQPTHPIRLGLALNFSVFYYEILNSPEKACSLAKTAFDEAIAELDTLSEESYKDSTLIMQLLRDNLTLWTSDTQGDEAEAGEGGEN
Mcl1-Bid inh – Mcl-1/Bid interaction inhibition. Q07820. TR-FRET Mcl-1/Bid-Dy647 peptide binding, 1536-well. inhibition, % at 21.7 µM. 220,000 tested, 0.97% active. AID 1021;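 active means compounds that cut the binding signal by more than half at the single screening dose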;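 further: His-tagged Mcl-1 with europium anti-His antibody binding Bid BH3 peptide; 0% = Mcl-1 plus peptide wells and 100% = peptide-only wells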
Active calls of the source: *; . = no result shown; [ ] = remark or other dose.

SMILES	Bim-Mcl-1	Pf gamet viab	Mcl1-Noxa inh	eIF4E-4G inh	14-3-3 Bad inh	Mcl1-Bid inh
O=C(/C=C/c1ccc(Cl)c([N+](=O)[O-])c1)Nc1ccc(NC(=O)c2ccco2)cc1	-9	-6	47	-2	13	40
CN(C)S(=O)(=O)c1cccc(-c2nn(-c3ccccc3)cc2/C=C(\C#N)c2nc3ccccc3[nH]2)c1	-3	.	4	-1	-5	5
COCCNC(=S)Nc1ccc2nc(N3CCCC3)cc(C)c2c1	4	-4	42	2	-5	-75
Cc1ccc(CNC(=O)c2ccc3c(=O)[nH]c4c(C(=O)NCC5CCCO5)sc(=S)n4c3c2)cc1 (configuration not stated)	0	5	74*	0	0	17
O=c1cc(CSc2ccccn2)c2ccccc2[nH]1	1	-3	9	3	81*[fluorescence artefact?]	11
O=C(/C=C/c1ccc2c(c1)OCO2)Nc1ccc(Cl)cn1	-2	12	17	-7	27	63*
NC(=O)C(=CNc1nc(-c2ccc(Cl)c(Cl)c2)cs1)C(N)=O	.	.	73*	12	26	-35
O=C(O)CN1C(=O)/C(=C/c2ccsc2)SC1=S	-2	13	2	1	10	-32
COc1ccccc1Nc1nnc(SCC(=O)Nc2cc(C)on2)s1	10	.	38	-9	0	6
Cc1ccccc1-n1sc2cc(F)ccc2c1=O	-4	35	16	52*	-29	-91
CN(C)c1ccc(NC(=O)c2sc(SCC(=O)Nc3ccc(Br)cc3)nc2N)cc1	1	-19	34	2	3	21
CCn1cc(Br)c(C(=O)N2CCN(c3ccccc3)CC2)n1	3	.	16	1	72*	0
Cc1cccc2cc(/C=N/NC(=O)CN3CCOCC3)c(Cl)nc12	-2	.	-1	0	-6	87*
COc1cc(OC)c2c(O)c3c(c(-c4c5c(c(O)c6c(OC)cc(OC)cc46)CO[C@@H](C)[C@H]5O)c2c1)[C@H](O)[C@H](C)OC3	-4	.	102*	20	44	79*
Cc1cc(C(=O)COC(=O)c2ccccc2Br)c(C)n1CC1CCCO1 (configuration not stated)	.	12	6	-13	-1	-52
COc1ccc(C2CC(c3cccs3)=NN2C(=O)COC(=O)C2CCCCC2)cc1OC (configuration not stated)	-2	-9	22	2	10	-9
c1ccc(-c2nc(NCc3cccnc3)c3oc4ccccc4c3n2)cc1	-1	-14	36	-6	81*	63*
O=C(c1ccco1)[C@@H]1[C@@H]2C(=O)N(c3ccc(F)cc3)C(=O)[C@@H]2[C@H]2C=Cc3ccccc3N21	5	2	73*	2	89*[fluorescence artefact?]	24
O=C(Cn1cnc([N+](=O)[O-])n1)N/N=C/c1cc(Cl)ccc1O	0	.	-33	-1	-20	-109
Nc1c(C(=O)N/N=C/c2ccc(Cl)cc2)cnn1-c1ccccc1	.	-12	7	-6	3	-5
C=CCN1C(=O)/C(=C/c2ccsc2)SC1=S	64*	8	17	4	-8	1
Cn1c(N)c(C(=O)COC(=O)c2cc(-c3ccco3)nc3ccccc23)c(=O)n(C)c1=O	7	.	87*	4	8	26
COc1ccc2[nH]c3c(=O)n(CCCCC(=O)NCCN4CCCC4)c(=S)[nH]c3c2c1	-3	.	36	7	-7	-42
COc1ccc(NC(=O)c2cc3c(=O)n(C)c4ccccc4c3s2)cc1OC	-3	9	41	10	6	55*
CN1CCN(Cc2cccc(Oc3ccc(Cl)cc3)c2)CC1	-1	-11	27	0	62	67*
SMILES	Bim-Mcl-1	Pf gamet viab	Mcl1-Noxa inh	eIF4E-4G inh	14-3-3 Bad inh	Mcl1-Bid inh
Cc1nc(NC(=O)/C=C/c2ccco2)sc1C	-2	.	58*	2	-19	-16
CC(=O)OC1COC(N2CCc3cc([N+](=O)[O-])ccc32)C(OC(C)=O)C1OC(C)=O (configuration not stated)	-1	.	-10	2	11	-46
Cc1cccc(-n2c(C)cc(/C=N\NC(=O)c3ccco3)c2C)c1	3	8	7	1	-7	-18
CCOC(=O)CCNCc1ccc(OC)c(OC)c1	.	3	54*	-3	5	-3
O=C(Nc1ccc(Cl)c(Cl)c1)c1ccccc1	.	-10	.	.	.	.
CCOC(=O)c1sc2ncnc(NCc3ccco3)c2c1C	-3	-19	23	-2	-13	-13
O=c1[nH]ncc(N2CCN(C(c3ccccc3)c3ccccc3)CC2)c1Cl	-4	7	-2	8	-2	-4
NC(=S)NNC(=O)[C@@H]1CCCC[C@@H]1C(=O)O	-12	.	-3	3	-5	-61
O=C(COc1ccc(Cl)cc1Cl)NCC(=O)N/N=C/c1c[nH]c2ccccc12	-5	-21	58*	-7	15	21
Cc1nc(NC(=O)c2ccccc2)sc1-c1csc(NCc2ccccc2)n1	1	-1	14	-14	-13	-32
CC1CN(Cc2c(O)ccc3c2oc(=O)c2ccccc23)CC(C)O1 (configuration not stated)	.	4	-52	4	83*	32
O=C(CN1CCCCCC1)NCCc1ccc(F)cc1	-4	9	7	3	75*	44
CCc1ccc(NC(=O)N(CCN2CCOCC2)Cc2ccc3c(c2)CCCN3CC)cc1	-7	.	74*	2	-10	-69
COc1ccc(CC(=O)Nc2cccc(-c3nnc(-c4ccccc4)o3)c2)cc1OC	-1	.	1	-3	5	3
COc1cc(/C=N/n2nnnc2N)cc(Cl)c1OC	.	6	.	.	.	.
COC(=O)CSc1[nH]c(=O)cc(C)c1C#N	-1	.	7	3	4	-4
Cc1ccc(/C=C/C(=O)N2CCc3ccccc32)o1	-5	-18	61*	23	1	-89
COc1cc2c(cc1OC)C1(CCCCC1)CN(C)C2	.	-2	16	-11	3	5
COc1ccc(CC(=O)Nc2ccc(-c3nnc(-c4ccccc4)o3)cc2)cc1OC	0	.	10	33*	55	-43
